The structures appear in SMILES notation. Unmarked numbers belong to inactive results. The rule behind the calls is not given here.
Potency is the fitted concentration of half-maximal effect.

The test system of the assay is HIV-1 nucleocapsid protein NCp7 (binding to TG oligonucleotide). Kind of assay: HIV Nucleocapsid (AID 346).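 Note: potency is for inhibitors that block NC binding and lower polarization.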 As to conditions: HIV-1 NC / fluorescein-TGTGTGTG probe, fluorescence polarization. The method in brief: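 Fluorescence polarization readout: labelled TG4xF oligo (10 nM) with 100 nM nucleocapsid protein, high-salt (250mM NaCl) Hepes pH 7.5 buffer containing zinc and fresh reducing agents. Compounds added by pin tool; incubation 1 hr, room temperature.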
Background: Fluorescence polarisation rises when a labelled molecule tumbles more slowly, as on binding a larger partner.
On to `CN(C)C(=O)c1ccc(-c2cncnc2NCc2cccs2)cc1`, for which the Potency was greater than 20 µM.
As to `O=C(c1ccncc1)N1CCC2(CCN(Cc3ccccc3)CC2)CC1`, the Potency was greater than 20 µM.
The value for `CN(Cc1ccco1)c1ncnc2ccc(-c3cccc(NS(C)(=O)=O)c3)cc12` was greater than 20 µM.
In the case of `COc1cccc(-c2ccc3ncnc(NCc4ccccc4OC)c3c2)c1` it was greater than 20 µM; in that of `Cc1cccc(CNc2ccnc(-c3ccc(C(=O)N(C)C)cc3)n2)c1`, greater than 20 µM.
In the case of `COCC(=O)N1CCC2(CCCN(Cc3ccccc3)C2)CC1` it was greater than 20 µM.
Consider `CN1CCN(c2ncc3nc(-c4ccc(Cl)cc4)c(=O)n(CCC#N)c3n2)CC1`, for which the Potency was greater than 20 µM.
On to `Cn1cccc1C(=O)N1CCC[C@@]2(CCN(Cc3cc(C(F)(F)F)cc(C(F)(F)F)c3)C2)C1`, for which the Potency was greater than 20 µM.
The value for `CN1CCN(c2ncnc3ccc(-c4ccccc4Cl)cc23)CC1` was greater than 20 µM; that for `COCC(=O)N1CCC2(CC1)CN(c1ccc(-c3ccccc3)cc1)C2` was greater than 20 µM.
On to `O=C(c1csnn1)N1CCC2(CC1)CCN(c1ccncc1)CC2`, for which the Potency is greater than 20 µM.
In the case of `CN(C)Cc1ccccc1-c1nccc(N(C)Cc2ccco2)n1` it was greater than 20 µM; in that of `Cc1nc2cnc(Nc3ccccc3)nc2n(CCc2ccccc2)c1=O`, greater than 20 µM.
In the case of `COc1ccc(-c2nc3cnc(Nc4cccc(OC)c4)nc3n(C[C@H]3CCCO3)c2=O)cc1` it was 14.4 µM; in that of `Cc1ccccc1-c1nccc(NCc2cccnc2)n1`, greater than 20 µM.
The value for `COc1ncc2nc(-c3ccccc3)c(=O)n(C[C@H]3CCCO3)c2n1` was greater than 20 µM; that for `Cc1ccccc1-c1nccc(NCc2cccs2)n1` was greater than 20 µM.
On to `O=C(Nc1cccc(F)c1)N1CC2(CCN(C(=O)c3ccncc3)CC2)C1`, for which the Potency is greater than 20 µM.
The value for `O=C(c1cc(C(F)(F)F)cc(C(F)(F)F)c1)N1CCC[C@@]2(CCN(Cc3ccccc3)C2)C1` was greater than 4 µM.
The value for `O=C(c1cccc(F)c1)N1CCC2(CCCN(c3ccncc3)C2)CC1` was greater than 20 µM; that for `COc1ccc(Oc2ncc3nc(-c4ccc(Cl)cc4)c(=O)n(C4CC4)c3n2)cc1` was greater than 20 µM.
Take `CS(=O)(=O)Nc1cccc(-c2cncnc2NCc2cccs2)c1`: the Potency was greater than 20 µM.
The value for `O=C(Nc1cccc(F)c1)N1CC2(CCN(S(=O)(=O)c3ccccc3)CC2)C1` was greater than 20 µM.
In the case of `c1csc(CNc2nc(-c3ccc4c(c3)OCO4)nc3ccccc23)c1`, the Potency was greater than 20 µM.
In the case of `COc1ccc2[nH]cc(CCNc3cc(-c4ccccc4C(F)(F)F)ncn3)c2c1` it was greater than 20 µM.
In the case of `CS(=O)(=O)N1CCC[C@@]2(CCN(Cc3ccc(C#N)cc3)C2)C1` it was greater than 20 µM; in that of `O=C(Nc1cccc(F)c1)N1CC2(CCN(C(=O)c3cnccn3)CC2)C1`, greater than 20 µM; in that of `O=c1c(CCc2ccccc2)nc2cnc(N3CCOCC3)nc2n1C[C@H]1CCCO1`, greater than 20 µM.
In the case of `O=c1c(CCc2ccccc2)nc2cncnc2n1C1CC1` it was greater than 20 µM.
For the compound `Cc1ccccc1-c1ccc2ncnc(NCc3cccs3)c2c1`, the Potency is greater than 20 µM.
In the case of `CCNc1ncc2nc(-c3cccs3)c(=O)n(Cc3ccc(F)cc3)c2n1` it was greater than 20 µM.
In the case of `COc1ccc(Oc2ncc3nc(-c4ccc(F)cc4)c(=O)n(Cc4cccs4)c3n2)cc1` it was greater than 20 µM; in that of `O=c1c(-c2cccc(F)c2)nc2cncnc2n1Cc1ccc(F)cc1`, greater than 20 µM.
In the case of `O=C(c1cnccn1)N1CCC[C@@]2(CCN(c3cccc(-c4ccccc4)c3)C2)C1` it was greater than 20 µM.
Consider `COc1cccc(Nc2ncc3nc(-c4cccs4)c(=O)n(C[C@H]4CCCO4)c3n2)c1`, for which the Potency is greater than 4 µM.
For `CN(Cc1ccco1)c1nc(-c2ccccc2C(F)(F)F)nc2ccccc12`, the Potency is greater than 20 µM.
The value for `COCCNc1ccnc(-c2ccccc2C)n1` was greater than 20 µM; that for `CC(=O)N1CCC2(CCN(Cc3ccc(C#N)cc3)CC2)CC1` was greater than 20 µM; that for `CN1CCN(c2ncc3nc(-c4cccc(C#N)c4)c(=O)n(CCc4ccccc4)c3n2)CC1` was greater than 20 µM.

The record behind these values is PubChem BioAssay (NCATS).
